The record followed here is PubChem BioAssay (Tox21).

Where “and” joins values, the source holds several entries; their conditions need not be identical. Equal entries are not always repeated. Results filed as inconclusive are left out. Where a call stands in place of a potency, no number is given. A structure can be active in one record and inactive in another. Calls of active or inactive are those of the source. Unless noted, calls come from the whole dose curve; as a rule, active = well fitted curve in the direction sought with a large enough effect in the repeat runs; inconclusive = weak or mixed curves; inactive = no such curve, though single readings can be large; an effect the other way counts as inactive or inconclusive.

Progesterone receptor (Homo sapiens), sequence (P06401 whole entry, looked up): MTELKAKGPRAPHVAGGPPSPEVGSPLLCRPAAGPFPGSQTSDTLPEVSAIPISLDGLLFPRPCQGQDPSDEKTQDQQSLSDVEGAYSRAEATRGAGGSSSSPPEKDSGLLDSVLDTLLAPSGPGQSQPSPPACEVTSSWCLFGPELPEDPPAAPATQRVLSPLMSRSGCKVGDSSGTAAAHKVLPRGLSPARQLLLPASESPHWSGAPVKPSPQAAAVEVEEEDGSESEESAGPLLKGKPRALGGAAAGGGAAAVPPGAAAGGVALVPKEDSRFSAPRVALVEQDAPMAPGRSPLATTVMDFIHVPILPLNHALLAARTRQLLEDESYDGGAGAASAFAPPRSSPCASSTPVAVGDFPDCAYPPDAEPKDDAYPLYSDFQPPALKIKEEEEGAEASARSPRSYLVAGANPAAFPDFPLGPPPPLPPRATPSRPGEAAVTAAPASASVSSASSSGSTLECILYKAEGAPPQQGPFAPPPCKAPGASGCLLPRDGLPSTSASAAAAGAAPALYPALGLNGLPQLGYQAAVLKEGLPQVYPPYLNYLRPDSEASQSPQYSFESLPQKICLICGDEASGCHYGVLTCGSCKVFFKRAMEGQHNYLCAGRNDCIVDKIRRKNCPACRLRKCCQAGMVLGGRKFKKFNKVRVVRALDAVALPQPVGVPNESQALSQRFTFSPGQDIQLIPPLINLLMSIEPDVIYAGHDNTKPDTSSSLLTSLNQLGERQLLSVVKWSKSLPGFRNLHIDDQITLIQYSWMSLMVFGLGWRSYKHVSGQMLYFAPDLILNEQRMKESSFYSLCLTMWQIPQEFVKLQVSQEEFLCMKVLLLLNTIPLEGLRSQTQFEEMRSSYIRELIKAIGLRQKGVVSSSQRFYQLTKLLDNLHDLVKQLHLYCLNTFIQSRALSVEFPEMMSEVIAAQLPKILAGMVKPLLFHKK

The target in the first assay is Progesterone receptor (Homo sapiens) (UniProt P06401). Briefly: qHTS assay to identify small molecule antagonists of the progesterone receptor (PR) signaling pathway (AID 1346795; active = well fitted inhibition curve with a large enough effect in the signal ratio in the repeat runs, not every such curve was filed as active; the % refers to the signal ratio; note: potency is the fitted concentration of half-maximal effect). As to conditions: PR-UAS-bla HEK293T, beta-lactamase FRET ratio, 16 h; series mostly up to 92.4 µM; activity change, negative = inhibition: at the top concentration. The essentials:
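HEK293T PR-UAS-bla reporter cells in charcoal-stripped serum (2%) received compound after a 6 hr settling period, followed by R5020 agonist at 1 nM final; 16 hr incubation preceded the FRET substrate step and fluorescence measurement.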
(In general: qHTS replaces the single test concentration by a dilution series.)
`c1ccc2c(c1)Oc1ccccc1S2`: the Potency result is “inactive”.
For the compound `Cc1cc2nc3c(=O)[nH]c(=O)nc-3n(C[C@H](O)[C@H](O)[C@H](O)CO)c2cc1C`, the activity change, negative = inhibition was -6.9% [at 18.9 µM] (inactive).
Regarding `COC(=O)c1ccccc1`, the Potency entry is “inactive”.
Regarding `CC(C)OC=O`, the “activity change, negative = inhibition” value was -4.85% (inactive).
With `Cc1ccc(C(=O)c2cc(O)c(O)c([N+](=O)[O-])c2)cc1`, the Potency was 23.7 µM (active).
Same read-out and setting: to `O=C1c2cccc(O)c2C(=O)c2c(O)cccc21` belongs “inactive”.
In the case of `C[Si](C)(C)O[Si](C)(C)C`, the “activity change, negative = inhibition” value is 3.66% (inactive).
As for `CN(C)C(=N)N=C(N)N`, the Potency result was “inactive”.
Same read-out and setting: then `CCCCCCCCCC(=O)OC`, with “inactive”; and `c1ccncc1`, with “inactive”.
With `S=C(NC1CCCCC1)NC1CCCCC1`, the Potency was 3.44 µM (active).
`O=C(COc1ccc(Cl)cc1)N1CCN(Cc2ccc3c(c2)OCO3)CC1`: the Potency was 54.5 µM (active).
Same read-out and setting: then `c1ccc(Nc2ccccc2)cc1`, with 48.5 µM (active) and inactive; and `CCC(C)(O)CCCC(C)C` (centres undefined), with “inactive”.
Consider `Cn1cnc([N+](=O)[O-])c1Sc1ncnc2nc[nH]c12`, for which the “activity change, negative = inhibition” value was -8.02% [at 42.5 µM] (inactive).
Take `O=C(c1ccccc1)c1ccc(O)cc1O`: the Potency is 15.7 µM (active) and 19.3 µM (active).
The same measure, in the same setting: then `CC(C)=CCC/C(C)=C\CO`, with “inactive”; and `C/C=C/C(=O)O`, with “inactive”; and `CC(=O)CC/C=C(\C)CCC=C(C)C`, with “inactive”.
Still for that read-out and setting: to `Nc1ccc(Cl)cc1Cl` belongs “inactive”.
As for `Brc1cc(Oc2cc(Br)c(Br)c(Br)c2Br)c(Br)c(Br)c1Br`, the “activity change, negative = inhibition” value is 2.6% [at 42.5 µM] (inactive).
As for `OC1CCCCCCCCCCC1`, the Potency entry was “inactive”.
Still for that read-out and setting: then `CCCCOCCOCCO`, with “inactive”.
Consider `COc1ccccc1/C=C/C=O`, for which the “activity change, negative = inhibition” value was 0.703% (inactive).
In the case of `C[C@]12CC[C@H]3[C@@H](CCC4=CC(=O)CC[C@@]43C)[C@@H]1CC[C@@H]2C(=O)CO`, the Potency entry is “inactive”.
For `CCCCOCCOCCOCCO`, the “activity change, negative = inhibition” value is 7.29% [at 42.5 µM] (inactive).
In the case of `CC1=CC2C3CC(C=C3C)C2C1` (centres undefined), the Potency result is “inactive”.
Take `CC(C)Oc1ccc2c(=O)c(-c3ccccc3)coc2c1`: the Potency entry was “inactive”.
As for `O=C1OC2(c3cc(Br)c(O)c(Br)c3Oc3c2cc(Br)c(O)c3Br)c2c(Cl)c(Cl)c(Cl)c(Cl)c21`, the “activity change, negative = inhibition” value is -20% [at 42.5 µM] (inactive).

Test system in the next assay: not listed separately
Briefly: qHTS assay to identify small molecule antagonists of the progesterone receptor (PR) signaling pathway - cell viability counter screen (AID 1346798). Note: nearly all actives have a fitted effect of over 50% in size. Note: potency is the fitted concentration of half-maximal effect. The settings on record: PR-UAS-bla HEK293T viability, CellTiter-Glo luminescence, 16 h; series mostly up to 92.4 µM; activity change, negative = cytotoxicity: at the top concentration. The essentials: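 Same-well multiplex: after 16 hr at 37C with compound and R5020 stimulation, HEK293T cells carrying a UAS-bla reporter received LiveBLAzer substrate (2 hr RT), then CellTiter-Glo (30 min RT) for luminescent viability.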
For the compound `c1ccc2c(c1)Oc1ccccc1S2`, the Potency result was “inactive”.
In the case of `CC(C)OC=O`, the “activity change, negative = cytotoxicity” value is -5.5% (inactive).
As for `Cc1ccc(C(=O)c2cc(O)c(O)c([N+](=O)[O-])c2)cc1`, the “activity change, negative = cytotoxicity” value was 28.8% [at 42.5 µM] (inactive).
In the case of `C[Si](C)(C)O[Si](C)(C)C`, the Potency entry was “inactive”.
Take `CN(C)C(=N)N=C(N)N`: the Potency entry was “inactive”.
`NNc1ccc(C(=O)O)cc1`: the Potency entry is “inactive”.
Still for that read-out and setting: to `c1ccncc1` belongs “inactive”; to `O=C(/C=C/C=C/c1ccc2c(c1)OCO2)N1CCCCC1`, “inactive”.
With `COC(=O)Nc1nc2ccc(S(=O)c3ccccc3)cc2[nH]1` (centres undefined), the Potency entry is “inactive”.
The same measure, in the same setting: then `S=C(NC1CCCCC1)NC1CCCCC1`, with 6 µM (active) and 3.86 µM (active).
Consider `O=C(COc1ccc(Cl)cc1)N1CCN(Cc2ccc3c(c2)OCO3)CC1`, for which the “activity change, negative = cytotoxicity” value was -16.2% (inactive).
Consider `CCC(C)(O)CCCC(C)C` (centres undefined), for which the Potency result was “inactive”.
Turning to `CN(C)c1nc(N(C)C)nc(N(C)C)n1`, the Potency entry is “inactive”.
Consider `CC(C)=CCC/C(C)=C\CO`, for which the “activity change, negative = cytotoxicity” value is -0.316% (inactive).
In the case of `C/C=C/C(=O)O`, the Potency entry was “inactive”.
In the case of `CC(=O)CC/C=C(\C)CCC=C(C)C`, the Potency entry was “inactive”.
Consider `OC1CCCCCCCCCCC1`, for which the Potency result was “inactive”.
On the same count and under the same terms, then `CCCCOCCOCCO`, with “inactive”.
Still for that read-out and setting: to `COc1ccccc1/C=C/C=O` belongs “inactive”; to `C[C@]12CC[C@H]3[C@@H](CCC4=CC(=O)CC[C@@]43C)[C@@H]1CC[C@@H]2C(=O)CO`, “inactive”; to `CC1=CC2C3CC(C=C3C)C2C1` (centres undefined), “inactive”.
In the case of `CC(C)(C)NC(=O)[C@H]1CC[C@H]2[C@@H]3CC[C@H]4NC(=O)C=C[C@]4(C)[C@H]3CC[C@]12C`, the Potency entry is “inactive”.

Test system in the next assay: not listed separately
The experiment in a line: qHTS assay to identify small molecule agonists of the progesterone receptor (PR) signaling pathway - cell viability counter screen (AID 1346799; calls by dose curve; note: nearly all actives have a fitted effect of over 45% in size; note: potency is the fitted concentration of half-maximal effect). The settings on record: PR-UAS-bla HEK293T viability, CellTiter-Glo luminescence, 16 h; series mostly up to 92.4 µM; activity change, negative = cytotoxicity: at the top concentration. The essentials: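 Counter screen for cytotoxicity: compound-treated PR-UAS-bla HEK293T cells (16 hr, 37C, 5% CO2) were assayed with CellTiter-Glo, luminescence measured after 30 min at room temperature.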
Turning to `c1ccc2c(c1)Oc1ccccc1S2`, the Potency result is “inactive”.
Same read-out and setting: then `Cc1cc2nc3c(=O)[nH]c(=O)nc-3n(C[C@H](O)[C@H](O)[C@H](O)CO)c2cc1C`, with “inactive”; and `COC(=O)c1ccccc1`, with “inactive”; and `O=C1c2cccc(O)c2C(=O)c2c(O)cccc21`, with “inactive”.
For the compound `CN(C)C(=N)N=C(N)N`, the Potency result is “inactive”.
Consider `CCCCCCCCCC(=O)OC`, for which the Potency entry was “inactive”.
With `c1ccc(Nc2ccccc2)cc1`, the “activity change, negative = cytotoxicity” value is -8.73% (inactive).
Take `CCOC(=O)C(C#N)=C(c1ccccc1)c1ccccc1`: the Potency result was “inactive”.
Same read-out and setting: to `C/C=C/C(=O)O` belongs “inactive”.
`CC(=O)CC/C=C(\C)CCC=C(C)C`: the Potency result is “inactive”.
For `Nc1ccc(Cl)cc1Cl`, the Potency entry is “inactive”.
Same read-out and setting: to `Brc1cc(Oc2cc(Br)c(Br)c(Br)c2Br)c(Br)c(Br)c1Br` belongs 2.18 µM (active) and inactive.
`OC1CCCCCCCCCCC1`: the Potency entry is “inactive”.
Take `CCCCOCCOCCO`: the Potency entry was “inactive”.
On the same count and under the same terms, to `COc1ccccc1/C=C/C=O` belongs “inactive”.
For `CCCCOCCOCCOCCO`, the Potency entry is “inactive”.
Same read-out and setting: then `CC1=CC2C3CC(C=C3C)C2C1` (centres undefined), with “inactive”; and `CC(C)(C)NC(=O)[C@H]1CC[C@H]2[C@@H]3CC[C@H]4NC(=O)C=C[C@]4(C)[C@H]3CC[C@]12C`, with “inactive”.
As for `O=C1OC2(c3cc(Br)c(O)c(Br)c3Oc3c2cc(Br)c(O)c3Br)c2c(Cl)c(Cl)c(Cl)c(Cl)c21`, the “activity change, negative = cytotoxicity” value was -1.67% [at 42.5 µM] (inactive).

Test system in another assay: not listed separately
Briefly: qHTS assay to identify small molecule antagonists of the TGF-beta/Smad signaling pathway - cell viability counter screen (AID 1346824). Note: nearly all actives have a fitted effect of over 50% in size. The settings on record: SBE-bla HEK293T viability, CellTiter-Glo luminescence; series mostly up to 76.8 µM; viability change, negative = cytotoxic: at the top concentration. The essentials:
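SBE-bla HEK 293T cells were plated overnight at 37 C, then given compounds in DMSO plus TGF-beta1 (added as 0.25 ng/mL solution) for 5 hr. After the bla read, CellTiter-Glo was added to the same wells and luminescence read after 30 min at room temperature.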
In the case of `c1ccc2c(c1)Oc1ccccc1S2`, the Potency result is “inactive”.
On the same count and under the same terms, then `C#C[C@]1(O)CC[C@H]2[C@@H]3CCc4cc(OC)ccc4[C@H]3CC[C@@]21C`, with “inactive”; and `Cc1cc2nc3c(=O)[nH]c(=O)nc-3n(C[C@H](O)[C@H](O)[C@H](O)CO)c2cc1C`, with “inactive”; and `COC(=O)c1ccccc1`, with “inactive”.
Take `CC(C)OC=O`: the Potency result is “inactive”.
Take `Cc1ccc(C(=O)c2cc(O)c(O)c([N+](=O)[O-])c2)cc1`: the Potency entry was “inactive”.
On to `O=C1c2cccc(O)c2C(=O)c2c(O)cccc21`, for which the Potency result is “inactive”.
Still for that read-out and setting: to `C[Si](C)(C)O[Si](C)(C)C` belongs “inactive”; to `O=C=Nc1ccc(Cc2ccc(N=C=O)cc2)cc1`, “inactive”.
Same read-out and setting: to `CN(C)C(=N)N=C(N)N` belongs “inactive”; to `NNc1ccc(C(=O)O)cc1`, “inactive”.
On to `CCCCCCCCCC(=O)OC`, for which the Potency entry was “inactive”.
On the same count and under the same terms, to `c1ccncc1` belongs “inactive”.
Regarding `Cc1c(OCC(F)(F)F)ccnc1CS(=O)c1nc2ccccc2[nH]1` (centres undefined), the “viability change, negative = cytotoxic” value is 2.7% (inactive).
Take `O=C(/C=C/C=C/c1ccc2c(c1)OCO2)N1CCCCC1`: the Potency result is “inactive”.
On the same count and under the same terms, then `COC(=O)Nc1nc2ccc(S(=O)c3ccccc3)cc2[nH]1` (centres undefined), with “inactive”.
In the case of `S=C(NC1CCCCC1)NC1CCCCC1`, the Potency result was “inactive”.
Regarding `O=C(COc1ccc(Cl)cc1)N1CCN(Cc2ccc3c(c2)OCO3)CC1`, the Potency result is “inactive”.
Same read-out and setting: to `c1ccc(Nc2ccccc2)cc1` belongs “inactive”; to `CCC(C)(O)CCCC(C)C` (centres undefined), “inactive”.
For the compound `Cn1cnc([N+](=O)[O-])c1Sc1ncnc2nc[nH]c12`, the “viability change, negative = cytotoxic” value is -15.9% [at 35.3 µM] (inactive).
In the case of `CCOC(=O)C(C#N)=C(c1ccccc1)c1ccccc1`, the Potency result was “inactive”.
Turning to `O=C(c1ccccc1)c1ccc(O)cc1O`, the Potency entry is “inactive”.
With `CN(C)c1nc(N(C)C)nc(N(C)C)n1`, the Potency result was “inactive”.
With `CC(C)=CCC/C(C)=C\CO`, the Potency entry is “inactive”.
On the same count and under the same terms, to `C/C=C/C(=O)O` belongs “inactive”; to `CC(=O)CC/C=C(\C)CCC=C(C)C`, “inactive”.
On to `Nc1ccc(Cl)cc1Cl`, for which the Potency result is “inactive”.
The same measure, in the same setting: to `Brc1cc(Oc2cc(Br)c(Br)c(Br)c2Br)c(Br)c(Br)c1Br` belongs “inactive”.
In the case of `OC1CCCCCCCCCCC1`, the Potency entry is “inactive”.
Same read-out and setting: then `CCCCOCCOCCO`, with “inactive”; and `COc1ccccc1/C=C/C=O`, with “inactive”.
The same measure, in the same setting: then `C[C@]12CC[C@H]3[C@@H](CCC4=CC(=O)CC[C@@]43C)[C@@H]1CC[C@@H]2C(=O)CO`, with “inactive”; and `CC(=O)O[C@]1(C(C)=O)CC[C@H]2[C@@H]3C=C(Cl)C4=CC(=O)[C@@H]5C[C@@H]5[C@]4(C)[C@H]3CC[C@@]21C`, with “inactive”.
As to `CCCCOCCOCCOCCO`, the Potency entry was “inactive”.
Turning to `CC1=CC2C3CC(C=C3C)C2C1` (centres undefined), the Potency entry is “inactive”.
For `CC(C)(C)NC(=O)[C@H]1CC[C@H]2[C@@H]3CC[C@H]4NC(=O)C=C[C@]4(C)[C@H]3CC[C@]12C`, the Potency entry was “inactive”.
In the case of `CC(C)Oc1ccc2c(=O)c(-c3ccccc3)coc2c1`, the Potency result was “inactive”.
Consider `O=C1OC2(c3cc(Br)c(O)c(Br)c3Oc3c2cc(Br)c(O)c3Br)c2c(Cl)c(Cl)c(Cl)c(Cl)c21`, for which the “viability change, negative = cytotoxic” value was -14.8% (inactive).
